Test results from article PMC7862700, “An all-to-all approach to the identification of sequence-specific readers for epigenetic DNA modifications on cytosine”.

What was measured:
Test in all cases: DAPPL (digital affinity profiling via proximity ligation, sequencing); 10 mM Tris-HCl pH 7.5, 50 mM NaCl, 1 mM DTT, 4% glycerol, room temperature, 30 min; GST-TFs on glutathione beads, 16-mer random dsDNA library, 0.1% formaldehyde crosslink after washing; high values mean tight binding
FLI1 = target: T1, FLI1 (Homo sapiens, UniProt Q01543 1-452); conditions: protein: recombinant; tags: N-terminal GST; dsDNA, one strand shown
T1 sequence: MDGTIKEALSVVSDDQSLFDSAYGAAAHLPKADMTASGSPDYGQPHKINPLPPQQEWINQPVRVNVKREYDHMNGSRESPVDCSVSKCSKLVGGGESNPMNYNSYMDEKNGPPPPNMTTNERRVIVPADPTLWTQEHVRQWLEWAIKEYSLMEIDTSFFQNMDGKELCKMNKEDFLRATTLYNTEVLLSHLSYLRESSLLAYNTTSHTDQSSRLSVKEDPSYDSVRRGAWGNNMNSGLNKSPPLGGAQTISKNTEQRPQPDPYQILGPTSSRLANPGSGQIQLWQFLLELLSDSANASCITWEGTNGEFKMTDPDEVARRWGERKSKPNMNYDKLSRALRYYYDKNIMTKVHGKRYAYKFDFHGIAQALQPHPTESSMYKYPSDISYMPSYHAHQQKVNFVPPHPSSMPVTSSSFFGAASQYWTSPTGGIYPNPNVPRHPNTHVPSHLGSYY
Outline: (§1)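 GST fusions of human transcription factors were expressed in yeast and captured with glutathione beads. Once given DNA barcodes and pooled alongside a tag-only sample, they were incubated for 30 min at room temperature with 200 nmole of a random double-stranded 16-mer DNA library in Tris/NaCl/DTT/glycerol buffer, then washed, crosslinked (0.1% formaldehyde), proximity-ligated, PCR-amplified and sequenced on an Illumina NextSeq500. The binding signal of each hexamer is its read frequency for a factor divided by its frequency for the tag-only sample.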

ELK1 = target: T2, ELK1 (Homo sapiens, UniProt P19419 1-428); conditions: protein: recombinant; tags: N-terminal GST; dsDNA, one strand shown
T2 sequence: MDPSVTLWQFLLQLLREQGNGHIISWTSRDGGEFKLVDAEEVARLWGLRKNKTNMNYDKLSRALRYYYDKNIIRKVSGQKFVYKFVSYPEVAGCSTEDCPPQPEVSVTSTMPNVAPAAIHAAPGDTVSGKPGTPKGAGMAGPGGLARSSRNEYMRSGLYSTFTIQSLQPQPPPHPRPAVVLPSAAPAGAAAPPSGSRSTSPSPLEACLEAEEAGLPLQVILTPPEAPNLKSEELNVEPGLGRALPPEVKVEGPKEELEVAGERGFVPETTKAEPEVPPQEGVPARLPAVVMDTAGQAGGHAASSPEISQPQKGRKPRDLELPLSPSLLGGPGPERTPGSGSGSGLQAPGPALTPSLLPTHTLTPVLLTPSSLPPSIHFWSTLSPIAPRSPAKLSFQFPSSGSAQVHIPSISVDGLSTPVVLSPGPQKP
Outline: as §1

GABPA = target: T3, GABPA (Homo sapiens, UniProt Q06546 1-454); conditions: protein: recombinant; tags: N-terminal GST; dsDNA, one strand shown
T3 sequence: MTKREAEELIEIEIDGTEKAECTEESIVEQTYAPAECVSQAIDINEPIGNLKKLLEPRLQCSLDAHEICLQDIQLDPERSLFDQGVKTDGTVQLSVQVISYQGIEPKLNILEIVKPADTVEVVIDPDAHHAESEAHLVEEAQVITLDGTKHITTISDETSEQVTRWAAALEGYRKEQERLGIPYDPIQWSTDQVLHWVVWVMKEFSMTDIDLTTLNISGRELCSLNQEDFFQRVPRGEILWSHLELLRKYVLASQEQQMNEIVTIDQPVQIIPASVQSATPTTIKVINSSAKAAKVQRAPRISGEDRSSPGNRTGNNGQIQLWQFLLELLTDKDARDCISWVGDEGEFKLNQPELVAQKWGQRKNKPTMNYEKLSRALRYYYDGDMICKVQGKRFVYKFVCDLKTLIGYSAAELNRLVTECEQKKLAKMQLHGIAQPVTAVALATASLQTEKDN
Outline: as §1

ERG = target: T4, ERG (Homo sapiens, UniProt P11308 1-479); conditions: protein: recombinant; tags: N-terminal GST; dsDNA, one strand shown
T4 sequence: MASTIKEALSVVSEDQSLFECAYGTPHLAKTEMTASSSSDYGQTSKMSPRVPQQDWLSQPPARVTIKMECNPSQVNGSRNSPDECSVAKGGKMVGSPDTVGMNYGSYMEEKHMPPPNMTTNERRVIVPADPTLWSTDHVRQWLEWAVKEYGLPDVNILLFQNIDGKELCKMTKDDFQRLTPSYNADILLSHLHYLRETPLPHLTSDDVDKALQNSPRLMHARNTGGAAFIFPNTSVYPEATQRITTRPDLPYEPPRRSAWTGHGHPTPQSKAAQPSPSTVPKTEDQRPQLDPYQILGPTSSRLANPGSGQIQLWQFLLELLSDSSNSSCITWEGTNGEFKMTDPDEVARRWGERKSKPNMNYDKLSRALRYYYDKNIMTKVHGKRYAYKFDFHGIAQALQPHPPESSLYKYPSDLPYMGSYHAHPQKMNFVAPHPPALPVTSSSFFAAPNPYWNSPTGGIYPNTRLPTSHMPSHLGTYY
Outline: as §1

ELF1 = ELF1 (Homo sapiens, UniProt P32519 1-619); conditions: protein: recombinant; tags: N-terminal GST; dsDNA, one strand shown
Outline: as §1

EHF = target: T5, EHF (Homo sapiens, UniProt Q9NZC4 1-300); conditions: protein: recombinant; tags: N-terminal GST; dsDNA, one strand shown
T5 sequence: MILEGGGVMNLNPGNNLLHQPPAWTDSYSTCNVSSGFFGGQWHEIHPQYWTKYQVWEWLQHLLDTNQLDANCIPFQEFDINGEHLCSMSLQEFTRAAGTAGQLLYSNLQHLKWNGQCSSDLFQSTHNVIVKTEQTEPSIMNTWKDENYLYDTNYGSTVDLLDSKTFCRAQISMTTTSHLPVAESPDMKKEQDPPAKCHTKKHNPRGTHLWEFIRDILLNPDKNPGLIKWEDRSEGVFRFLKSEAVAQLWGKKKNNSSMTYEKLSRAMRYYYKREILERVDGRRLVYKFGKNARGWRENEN
Outline: as §1

SPI1 = SPI1 (Homo sapiens, UniProt P17947 1-270); conditions: protein: recombinant; tags: N-terminal GST; dsDNA, one strand shown
Outline: as §1

SPIB = SPIB (Homo sapiens, UniProt Q01892 1-262); conditions: protein: recombinant; tags: N-terminal GST; dsDNA, one strand shown
Outline: as §1

ELK3 = target: T6, ELK3 (Homo sapiens, UniProt P41970 1-407); conditions: protein: recombinant; tags: N-terminal GST; dsDNA, one strand shown
T6 sequence: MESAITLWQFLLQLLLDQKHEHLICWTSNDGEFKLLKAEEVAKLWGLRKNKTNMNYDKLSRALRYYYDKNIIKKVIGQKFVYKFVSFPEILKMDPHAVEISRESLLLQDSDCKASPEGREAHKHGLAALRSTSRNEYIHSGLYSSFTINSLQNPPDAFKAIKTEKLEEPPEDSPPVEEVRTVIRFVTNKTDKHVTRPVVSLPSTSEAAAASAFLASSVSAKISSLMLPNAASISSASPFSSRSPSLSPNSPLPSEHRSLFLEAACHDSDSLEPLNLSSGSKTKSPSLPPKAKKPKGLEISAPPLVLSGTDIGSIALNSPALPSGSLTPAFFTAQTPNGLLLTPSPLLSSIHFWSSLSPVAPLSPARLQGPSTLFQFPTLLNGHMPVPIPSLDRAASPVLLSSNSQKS
Outline: as §1

FEV = target: T7, FEV (Homo sapiens, UniProt Q99581 1-238); conditions: protein: recombinant; tags: N-terminal GST; dsDNA, one strand shown
T7 sequence: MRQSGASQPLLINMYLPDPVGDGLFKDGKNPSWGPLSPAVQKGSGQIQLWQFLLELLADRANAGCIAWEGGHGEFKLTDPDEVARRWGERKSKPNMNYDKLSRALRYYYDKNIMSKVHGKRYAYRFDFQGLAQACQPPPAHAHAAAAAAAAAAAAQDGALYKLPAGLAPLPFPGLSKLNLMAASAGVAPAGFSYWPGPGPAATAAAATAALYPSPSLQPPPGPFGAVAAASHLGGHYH
Outline: as §1

ETV5 = ETV5 (Homo sapiens, UniProt P41161 1-510); conditions: protein: recombinant; tags: N-terminal GST; dsDNA, one strand shown
Outline: as §1

HSF1 = HSF1 (Homo sapiens, UniProt Q00613 1-529); conditions: protein: recombinant; tags: N-terminal GST; chain copies: 3; dsDNA, one strand shown
Outline: as §1

SPIC = target: T8, SPIC (Homo sapiens, UniProt Q8N5J4 1-248); conditions: protein: recombinant; tags: N-terminal GST; dsDNA, one strand shown
T8 sequence: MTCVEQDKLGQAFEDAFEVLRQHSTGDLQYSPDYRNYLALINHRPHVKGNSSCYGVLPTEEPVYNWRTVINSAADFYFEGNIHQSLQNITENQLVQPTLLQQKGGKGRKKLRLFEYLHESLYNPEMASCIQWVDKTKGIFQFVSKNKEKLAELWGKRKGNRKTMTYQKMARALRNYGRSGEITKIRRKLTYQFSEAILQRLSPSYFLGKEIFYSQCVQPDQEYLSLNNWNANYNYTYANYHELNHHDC
Outline: as §1

ELF4 = ELF4 (Homo sapiens, UniProt Q99607 1-663); conditions: protein: recombinant; tags: N-terminal GST; dsDNA, one strand shown
Outline: as §1

ELK4 = target: T9, ELK4 (Homo sapiens, UniProt P28324-2 1-405); conditions: protein: recombinant; tags: N-terminal GST; dsDNA, one strand shown
T9 sequence: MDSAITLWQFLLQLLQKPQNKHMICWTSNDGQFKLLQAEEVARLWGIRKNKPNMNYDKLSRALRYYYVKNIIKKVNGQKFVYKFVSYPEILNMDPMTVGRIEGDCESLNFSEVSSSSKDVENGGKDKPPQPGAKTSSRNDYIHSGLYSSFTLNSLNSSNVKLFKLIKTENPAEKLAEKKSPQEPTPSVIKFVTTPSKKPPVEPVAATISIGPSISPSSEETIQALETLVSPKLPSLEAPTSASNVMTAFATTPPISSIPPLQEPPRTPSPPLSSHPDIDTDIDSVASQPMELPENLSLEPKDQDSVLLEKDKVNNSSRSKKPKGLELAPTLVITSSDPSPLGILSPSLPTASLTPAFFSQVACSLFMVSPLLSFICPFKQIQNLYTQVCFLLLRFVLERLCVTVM
Outline: as §1

ETV2 = target: T10, ETV2 (Homo sapiens, UniProt O00321 1-342); conditions: protein: recombinant; tags: N-terminal GST; dsDNA, one strand shown
T10 sequence: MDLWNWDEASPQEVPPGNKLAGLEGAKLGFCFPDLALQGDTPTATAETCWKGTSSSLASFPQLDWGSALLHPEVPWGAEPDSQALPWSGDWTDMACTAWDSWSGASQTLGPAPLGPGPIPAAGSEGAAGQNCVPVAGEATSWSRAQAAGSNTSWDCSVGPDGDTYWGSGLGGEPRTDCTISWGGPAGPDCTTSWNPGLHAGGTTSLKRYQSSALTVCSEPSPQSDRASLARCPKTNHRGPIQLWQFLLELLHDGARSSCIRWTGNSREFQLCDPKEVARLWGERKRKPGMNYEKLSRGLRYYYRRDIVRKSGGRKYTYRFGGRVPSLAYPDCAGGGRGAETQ
Outline: as §1

ELF3 = target: T11, ELF3 (Homo sapiens, UniProt P78545 1-371); conditions: protein: recombinant; tags: N-terminal GST; dsDNA, one strand shown
T11 sequence: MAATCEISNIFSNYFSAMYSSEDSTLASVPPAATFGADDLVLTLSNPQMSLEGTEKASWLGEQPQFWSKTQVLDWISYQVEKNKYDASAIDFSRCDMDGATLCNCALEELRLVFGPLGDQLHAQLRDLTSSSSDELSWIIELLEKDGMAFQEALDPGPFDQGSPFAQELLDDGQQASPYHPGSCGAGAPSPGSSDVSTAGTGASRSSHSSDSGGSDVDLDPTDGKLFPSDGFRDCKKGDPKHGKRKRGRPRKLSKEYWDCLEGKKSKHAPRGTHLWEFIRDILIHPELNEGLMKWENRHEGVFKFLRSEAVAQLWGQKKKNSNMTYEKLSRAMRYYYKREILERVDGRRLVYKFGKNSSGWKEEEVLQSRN
Outline: as §1

CRX = CRX (Homo sapiens, UniProt O43186 1-299); conditions: protein: recombinant; tags: N-terminal GST; dsDNA, one strand shown
Outline: as §1

ETV1 = ETV1 (Homo sapiens, UniProt P50549 1-477); conditions: protein: recombinant; tags: N-terminal GST; dsDNA, one strand shown
Outline: as §1

ELF1, sequence (P32519 whole entry): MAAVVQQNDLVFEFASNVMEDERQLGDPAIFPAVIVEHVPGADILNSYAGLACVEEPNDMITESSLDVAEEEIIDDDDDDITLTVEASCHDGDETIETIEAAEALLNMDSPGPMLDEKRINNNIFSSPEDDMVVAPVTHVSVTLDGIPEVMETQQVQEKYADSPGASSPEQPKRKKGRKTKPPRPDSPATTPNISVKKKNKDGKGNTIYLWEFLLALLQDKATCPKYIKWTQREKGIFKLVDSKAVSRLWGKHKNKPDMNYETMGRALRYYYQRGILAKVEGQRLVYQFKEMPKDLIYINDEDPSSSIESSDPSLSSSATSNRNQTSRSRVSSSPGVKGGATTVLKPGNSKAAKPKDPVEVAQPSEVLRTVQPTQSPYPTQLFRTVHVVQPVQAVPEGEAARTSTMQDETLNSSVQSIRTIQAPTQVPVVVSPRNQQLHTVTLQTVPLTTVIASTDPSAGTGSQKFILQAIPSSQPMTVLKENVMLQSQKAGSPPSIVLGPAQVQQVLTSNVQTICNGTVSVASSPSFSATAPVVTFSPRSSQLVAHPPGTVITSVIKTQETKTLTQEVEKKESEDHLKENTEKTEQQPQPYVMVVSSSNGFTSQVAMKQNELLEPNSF
SPIB, sequence (Q01892 whole entry): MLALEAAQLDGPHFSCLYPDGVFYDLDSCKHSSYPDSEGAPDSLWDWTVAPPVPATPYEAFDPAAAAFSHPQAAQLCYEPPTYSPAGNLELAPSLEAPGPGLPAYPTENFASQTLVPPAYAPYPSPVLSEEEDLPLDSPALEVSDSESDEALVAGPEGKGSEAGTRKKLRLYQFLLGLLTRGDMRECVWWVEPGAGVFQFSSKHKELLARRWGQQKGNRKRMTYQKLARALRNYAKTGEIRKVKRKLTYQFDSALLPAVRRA
HSF1, sequence (Q00613 whole entry): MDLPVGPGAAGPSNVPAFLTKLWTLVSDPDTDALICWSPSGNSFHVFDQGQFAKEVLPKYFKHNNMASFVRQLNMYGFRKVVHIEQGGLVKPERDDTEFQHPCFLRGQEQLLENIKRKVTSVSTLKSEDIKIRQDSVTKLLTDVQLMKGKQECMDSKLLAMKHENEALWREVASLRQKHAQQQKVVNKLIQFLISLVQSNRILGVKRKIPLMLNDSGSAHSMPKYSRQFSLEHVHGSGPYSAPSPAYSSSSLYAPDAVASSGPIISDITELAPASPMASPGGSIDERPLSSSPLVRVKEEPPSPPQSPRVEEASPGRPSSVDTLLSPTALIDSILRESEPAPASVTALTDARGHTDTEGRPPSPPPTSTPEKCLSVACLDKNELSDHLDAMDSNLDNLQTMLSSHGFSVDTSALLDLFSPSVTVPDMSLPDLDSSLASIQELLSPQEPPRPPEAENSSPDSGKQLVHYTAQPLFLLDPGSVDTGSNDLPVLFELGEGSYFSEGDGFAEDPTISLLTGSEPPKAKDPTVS
ETV5, sequence (P41161 whole entry): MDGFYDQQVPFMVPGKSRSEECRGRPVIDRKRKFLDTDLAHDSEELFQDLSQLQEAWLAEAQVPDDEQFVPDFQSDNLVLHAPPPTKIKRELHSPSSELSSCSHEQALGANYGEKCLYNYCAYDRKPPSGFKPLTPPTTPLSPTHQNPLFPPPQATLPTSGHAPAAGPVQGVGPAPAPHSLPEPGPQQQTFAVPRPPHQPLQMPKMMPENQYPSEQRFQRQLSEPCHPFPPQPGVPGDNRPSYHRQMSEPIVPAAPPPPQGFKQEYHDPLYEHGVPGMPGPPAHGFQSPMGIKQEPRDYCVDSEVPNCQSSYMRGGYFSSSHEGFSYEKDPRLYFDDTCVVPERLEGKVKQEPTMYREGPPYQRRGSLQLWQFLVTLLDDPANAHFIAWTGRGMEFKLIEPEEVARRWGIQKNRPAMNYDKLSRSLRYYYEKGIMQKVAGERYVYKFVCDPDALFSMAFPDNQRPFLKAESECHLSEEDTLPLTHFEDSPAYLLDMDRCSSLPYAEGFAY
ELF4, sequence (Q99607 whole entry): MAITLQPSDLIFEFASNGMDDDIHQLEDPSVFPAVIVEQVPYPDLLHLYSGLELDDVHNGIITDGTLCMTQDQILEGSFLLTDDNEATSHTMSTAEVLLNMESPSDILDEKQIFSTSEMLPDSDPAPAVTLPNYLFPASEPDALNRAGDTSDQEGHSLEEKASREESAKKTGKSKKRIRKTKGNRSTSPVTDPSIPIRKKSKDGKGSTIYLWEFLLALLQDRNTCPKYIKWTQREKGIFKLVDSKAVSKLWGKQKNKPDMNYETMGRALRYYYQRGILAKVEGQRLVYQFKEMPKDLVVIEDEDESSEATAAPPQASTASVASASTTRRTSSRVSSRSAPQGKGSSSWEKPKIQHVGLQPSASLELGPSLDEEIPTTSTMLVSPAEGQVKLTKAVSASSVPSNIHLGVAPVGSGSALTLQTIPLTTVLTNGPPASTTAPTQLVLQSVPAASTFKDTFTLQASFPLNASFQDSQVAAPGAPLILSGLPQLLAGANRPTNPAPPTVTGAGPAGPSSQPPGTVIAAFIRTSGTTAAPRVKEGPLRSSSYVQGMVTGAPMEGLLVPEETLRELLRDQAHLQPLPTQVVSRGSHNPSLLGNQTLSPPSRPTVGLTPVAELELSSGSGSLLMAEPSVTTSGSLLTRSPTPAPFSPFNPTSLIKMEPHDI
CRX, sequence (O43186 whole entry): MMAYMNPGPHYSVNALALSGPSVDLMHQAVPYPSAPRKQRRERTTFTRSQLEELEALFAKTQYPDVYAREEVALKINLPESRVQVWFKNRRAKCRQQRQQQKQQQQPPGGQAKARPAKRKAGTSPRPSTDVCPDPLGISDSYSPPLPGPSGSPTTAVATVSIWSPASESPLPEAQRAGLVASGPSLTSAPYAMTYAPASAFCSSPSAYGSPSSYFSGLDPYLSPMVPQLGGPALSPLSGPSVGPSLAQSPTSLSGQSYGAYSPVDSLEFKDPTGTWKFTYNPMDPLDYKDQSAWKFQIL
ETV1, sequence (P50549 whole entry): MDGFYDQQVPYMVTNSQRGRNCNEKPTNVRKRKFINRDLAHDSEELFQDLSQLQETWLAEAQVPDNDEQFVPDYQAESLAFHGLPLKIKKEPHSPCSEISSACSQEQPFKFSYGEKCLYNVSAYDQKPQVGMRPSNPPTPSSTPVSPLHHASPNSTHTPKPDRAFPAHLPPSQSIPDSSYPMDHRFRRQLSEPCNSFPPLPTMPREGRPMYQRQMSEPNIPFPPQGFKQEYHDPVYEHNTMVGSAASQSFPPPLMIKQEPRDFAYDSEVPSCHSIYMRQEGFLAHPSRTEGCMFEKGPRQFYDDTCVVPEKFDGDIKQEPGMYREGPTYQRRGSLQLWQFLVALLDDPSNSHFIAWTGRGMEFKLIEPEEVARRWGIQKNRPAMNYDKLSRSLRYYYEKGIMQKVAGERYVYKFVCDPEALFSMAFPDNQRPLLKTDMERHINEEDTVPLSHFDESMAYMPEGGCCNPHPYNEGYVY

ATTTCA was tested, and the binding signal (FLI1) was 1.23 fold enrichment (6-mer frequency, TF over GST control), the binding signal (ELK1) was 1.17 fold enrichment (6-mer frequency, TF over GST control) and the binding signal (GABPA) was 1.23 fold enrichment (6-mer frequency, TF over GST control). For the same sequence, the binding signal (ERG) was 1.25 fold enrichment (6-mer frequency, TF over GST control), the binding signal (ELF1) was 1.21 fold enrichment (6-mer frequency, TF over GST control) and the binding signal (EHF) was 1.24 fold enrichment (6-mer frequency, TF over GST control). The binding signal (SPI1) was 1.23 fold enrichment (6-mer frequency, TF over GST control), the binding signal (SPIB) was 1.26 fold enrichment (6-mer frequency, TF over GST control) and the binding signal (ELK3) was 1.23 fold enrichment (6-mer frequency, TF over GST control). For the same sequence, the binding signal (FEV) was 1.25 fold enrichment (6-mer frequency, TF over GST control), the binding signal (ETV5) was 1.27 fold enrichment (6-mer frequency, TF over GST control) and the binding signal (HSF1) was 1.26 fold enrichment (6-mer frequency, TF over GST control). The binding signal (SPIC) was 1.18 fold enrichment (6-mer frequency, TF over GST control), the binding signal (ELF4) was 1.27 fold enrichment (6-mer frequency, TF over GST control) and the binding signal (ELK4) was 1.27 fold enrichment (6-mer frequency, TF over GST control). For the same sequence, the binding signal (ETV2) was 1.28 fold enrichment (6-mer frequency, TF over GST control), the binding signal (ELF3) was 1.16 fold enrichment (6-mer frequency, TF over GST control) and the binding signal (CRX) was 1.22 fold enrichment (6-mer frequency, TF over GST control). The binding signal (ETV1) was 1.25 fold enrichment (6-mer frequency, TF over GST control).
